# Measurements as given in article PMC13494018.
# B1: design_612_bdadb936-3f14-48ad-830f-718e38d81c30_247_dldesign_0_cycle1_af2pred (protein)
# chain: GALGRSVARDTARAFLADPEKGKEMADIAAGVGATDAAAGRAALEELLRLAKEHPEVAEQLEAAAKKVAAAIKQAEAAAA
# B2: design_613_5efed0bc-64ba-423b-b3f9-a246574e49bb_395_dldesign_0_cycle1_af2pred (protein)
# chain: SKTAEDGIKFIKELTEIAKAAAAAGQPKSVVETIRKTLEHATKVFAAAAAEDNPEYAEKVKKAGEEALKEADKAIAA
# B3: design_612_bdadb936-3f14-48ad-830f-718e38d81c30_715_dldesign_0_cycle1_af2pred (protein)
# chain: IEQLAALARASYRAVRVAAENLAAGRLTPEQLKAAAQLAEGTEKLAKETAAAYNADPATKEKAAEFEELARFAKEVRDAARAAL
# B4: design_612_bdadb936-3f14-48ad-830f-718e38d81c30_271_dldesign_0_cycle1_af2pred (protein)
# chain: AARAEALAAEGEALIEQALSDATLSEEERKALLNQAAHKFVAAAGALVADRGPAAQAEITALLSKAVEAKALAEA
# B5: design_612_bdadb936-3f14-48ad-830f-718e38d81c30_1230_dldesign_0_cycle1_af2pred (protein)
# chain: AAAAAVATAAADAMYKQAKKQAEEAFKAAKENPEEGKKLAESALKNFELAATLYAQAGDEAKAKAVLEEGKEKYEEIMKKIKEAE
# B6: design_612_bdadb936-3f14-48ad-830f-718e38d81c30_1696_dldesign_0_cycle1_af2pred (protein)
# chain: SAEILAAQAKALELMKEAAKYNRKAGGKTAELALEAAKYATKAISYFATGEKKAEGEEEYKKAEEKLKEVKKKAA
# B7: design_613_5efed0bc-64ba-423b-b3f9-a246574e49bb_896_dldesign_0_cycle1_af2pred (protein)
# chain: AQAEAARQAAVDALAKSGEAAVKAMKEDPERASKRASGAIANLRLLGDEETAEKVAKKLLEEAKKLGEEAYEIAKKEVEKAKENVEA
# B8: design_612_bdadb936-3f14-48ad-830f-718e38d81c30_973_dldesign_0_cycle1_af2pred (protein)
# chain: GAATALAILKANLAAQVKAAAAGVGAKAAAETAKVLADSAAGIAKADPAVAAEAEKLAAEAKAASKEFAAKAEAAAAA
# B9: design_612_bdadb936-3f14-48ad-830f-718e38d81c30_1687_dldesign_0_cycle1_af2pred (protein)
# chain: MELVKRAREILERAERAETVEELRRVLAEAARLAGEAARAAIADPATAAAANEALAIALEAMRVATERARAAR
# B10: design_612_bdadb936-3f14-48ad-830f-718e38d81c30_1730_dldesign_0_cycle1_af2pred (protein)
# chain: AAAAAVAKVKAAKEKAKELLEEARKLAKEDPEKAGEVLNKALTYVSKVAAQAAKDGPEAAAAAAKVLGEVLDEVAEIEKLRKEIAA
# B11: design_612_bdadb936-3f14-48ad-830f-718e38d81c30_2140_dldesign_0_cycle1_af2pred (protein)
# chain: DAAAAALAAAHIAKLNAIAKEGIEAAKKGDPEANAEKAVAKINAAASAAVKEMTALGANGSYITQVLQAAAEAIKKVREAAKKAK
# B12: design_613_5efed0bc-64ba-423b-b3f9-a246574e49bb_260_dldesign_0_cycle1_af2pred (protein)
# chain: AAAVGEGSKLVIEGIKALAEAAQRVAFDPEIQAKLMAQAAKATRALVQGAADPATALELAKKALEEAKKAVKEAEKVLA
# B13: design_612_bdadb936-3f14-48ad-830f-718e38d81c30_1961_dldesign_0_cycle1_af2pred (protein)
# chain: MERLEKIEKRIEEIEKVVEEAEKKVKEGTITGEDALRLNKALAEARRIAEEAAKLDPELAKRAQAVAERASRVLVEGNKLLVA
# B14: design_613_5efed0bc-64ba-423b-b3f9-a246574e49bb_304_dldesign_0_cycle1_af2pred (protein)
# chain: AEAAKAAAVALAAAMLALADALAKAGDFGTALAIATLGARIVDTVVGPEAGAAFQAQRDAVISSNARAAIAAA
# B15: design_613_5efed0bc-64ba-423b-b3f9-a246574e49bb_341_dldesign_0_cycle1_af2pred (protein)
# chain: SEMIEKIKELGEEAKKIGKEGLAGTPEEMLKAAEKLRELMKEISRLAAEAMKESPEVEEIALAGGEALSIAAEEIAKLQAAAAAA
# B16: design_612_bdadb936-3f14-48ad-830f-718e38d81c30_1207_dldesign_0_cycle1_af2pred (protein)
# chain: GAELLAKKAQELYKKAEELAKKAPESVEAAKKAQEYAQQSIATVAELFEKFPEAPQELKASLARIAAQAAKYYLDAQKLIKAA
# B17: design_612_bdadb936-3f14-48ad-830f-718e38d81c30_501_dldesign_0_cycle1_af2pred (protein)
# chain: DLLAKQKELSEKYERVAEIGEEARKLVGEEAAELSLKALTYYTKAMAAYAAGEATAAEAEKYEKKGEEYEKKLKELKEKELKK
# B18: design_612_bdadb936-3f14-48ad-830f-718e38d81c30_2117_dldesign_0_cycle1_af2pred (protein)
# chain: EEERAAAVNAAMQAIIALQQAGQALEASGDPAAKAKGKEAYAKAGEYQKLLKEYNDDVEKVKEIAKDAAAAAAEYAAAVKKAQAA
# B19: design_612_bdadb936-3f14-48ad-830f-718e38d81c30_557_dldesign_0_cycle1_af2pred (protein)
# chain: MDQAVADRTAEALAKHAKRLLEEGLKLAKEGDLEEAKKKVEAAKQVAEVLKNLGSPKAAELGEKMLEEAKKALEEIKKR
# B20: design_612_bdadb936-3f14-48ad-830f-718e38d81c30_1181_dldesign_0_cycle1_af2pred (protein)
# chain: MMEEIKKLTEKGEELLKKGKELAKEGTAEAANKALAYYVEAAEYYEKALRLAKEAGAEEEFIKELEKKLQEAFANANAAAKAAIALTA
# B21: design_612_bdadb936-3f14-48ad-830f-718e38d81c30_262_dldesign_0_cycle1_af2pred (protein)
# chain: AKERVKELAKEIEKLAKEAPPEVAKHLKKAAEALKKGVEEGPGAMAEAVVTLAEAAAEAYKLDPEVGERLRRIAAEVARLAIEYQA
# B22: design_612_bdadb936-3f14-48ad-830f-718e38d81c30_773_dldesign_0_cycle1_af2pred (protein)
# chain: SAAAEAQQRLNELLGRLTAATEAGAAVDPALASALAGKAFTELSKAHQYLLAGDVDAAQAELDKAEKLVKELEAAAAAAAAAAA
# B23: design_613_5efed0bc-64ba-423b-b3f9-a246574e49bb_35_dldesign_0_cycle1_af2pred (protein)
# chain: DQARADALIAAVDAAVAAAEAALAEDPELGLAKGAEASALIVEALKASAELSPAERARLAAALNAATARLLKVQAAAREQLA
# B24: design_612_bdadb936-3f14-48ad-830f-718e38d81c30_1747_dldesign_0_cycle1_af2pred (protein)
# chain: SAADVAAATQKALKKQAEKLLELAKEAAAKDKEEAKKYAKAAKKLAELMVLAGEQAGTGAEAKKEAEKIKKEVEKVVKEA
# B25: design_612_bdadb936-3f14-48ad-830f-718e38d81c30_608_dldesign_0_cycle1_af2pred (protein)
# chain: AALVAQAAADLEAIGARYPALKPAADRALTLTPGLRLLAANTARNALPGSEEEIVEALRRMVEALEAEQARLDAA
# B26: design_612_bdadb936-3f14-48ad-830f-718e38d81c30_1983_dldesign_0_cycle1_af2pred (protein)
# chain: EEKVREEAKEAIEKAKEAVEKLKEAAKADPRLAVAAKAATAALEKAKELLEENPESALKLAKTTLDLAEATLAAAA
# B27: design_612_bdadb936-3f14-48ad-830f-718e38d81c30_1832_dldesign_0_cycle1_af2pred (protein)
# chain: MEKAKELVKKIKELARKIKELAERLKADPSTAEQDLKEVNEALSEALELQKKVAEIGSPEDAEEANKELGKAQRAALEAHRAAAELA
# B28: design_612_bdadb936-3f14-48ad-830f-718e38d81c30_642_dldesign_0_cycle1_af2pred (protein)
# chain: MREEARALLERAREALARARALAEAGGDGGEAVSLMVEALEAASRALRLARELGDEELAEEAERLLAEIRRATAAITQAVIDRA
# B29: design_612_bdadb936-3f14-48ad-830f-718e38d81c30_1931_dldesign_0_cycle1_af2pred (protein)
# chain: SMEELEKKREEAEKGLEEIKELAKKAAEGAKDPATAAATMAEALEKLEEYKETIELAKEVGEELAEKVRAAVNELLANVARAGAVAAA
# B30: design_612_bdadb936-3f14-48ad-830f-718e38d81c30_1410_dldesign_0_cycle1_af2pred (protein)
# chain: MEEIRALAEEALATAEAELATMRAAQEAGDVGTAVDALRVLFRTANEAIRRLRELGGPEEYIERLEAARREAQAILAATARRAIAQA
# B31: design_613_5efed0bc-64ba-423b-b3f9-a246574e49bb_418_dldesign_0_cycle1_af2pred (protein)
# chain: AGAEAAAHLNAAFASLSKGLISTDPAEAQKYFDEAKAHLDKARALAAKDPAVAAEVQAAVDKITDLLEGGKAAR
# B32: design_613_5efed0bc-64ba-423b-b3f9-a246574e49bb_150_dldesign_0_cycle1_af2pred (protein)
# chain: GEKEKAVKEAKEAAEETEKVAKEAIKAAKAAGNEAAAKMAEALAKNAKKALEEAKKGTLEEAKKNLKYIESNLKNAKLILEGQ
# B33: design_612_bdadb936-3f14-48ad-830f-718e38d81c30_331_dldesign_0_cycle1_af2pred (protein)
# chain: GKKAQAIALIDEATALLIAAQAADAETGAKLTAEAVKLLSEAIELAAELNGRAAGLIGRLLALGAAGTISPERLKELAAAAKAEIEAA
# B34: design_612_bdadb936-3f14-48ad-830f-718e38d81c30_1240_dldesign_0_cycle1_af2pred (protein)
# chain: GEEEERDERARELVEKGREEAEKYIAAGKVGEAAGVVVEKAAEAHRVAVSPEVKAEINRELAAQIRRIMEAIA
# B35: design_612_bdadb936-3f14-48ad-830f-718e38d81c30_2254_dldesign_0_cycle1_af2pred (protein)
# chain: GAAEAEEAARREEAKKLAEEYLKKVEEAAKESTGKAVEVMVKGVKELLEIGDKETANALAQEATRIISAAVRA
# B36: design_612_bdadb936-3f14-48ad-830f-718e38d81c30_380_dldesign_0_cycle1_af2pred (protein)
# chain: SQALQTQMLIANARNLAKNAEELLKKGDVEKAEKAVEALEKLAKIAGEASPEAGKEAGKLAEEARKKVEEFKK
# B37: design_612_bdadb936-3f14-48ad-830f-718e38d81c30_1324_dldesign_0_cycle1_af2pred (protein)
# chain: AFAAAIAALTAAAAATTPALATQLNAVKTAVTNTAKNAQAAPPEVKAATAAKWAEIAQGAVDAALAAAAA
# B38: design_612_bdadb936-3f14-48ad-830f-718e38d81c30_2023_dldesign_0_cycle1_af2pred (protein)
# chain: AEAETLGSLARGAISFLRTAAAYLRRKAAAAADPATAATLNAYADRLEALAEAAAKAVEEGKYEEAVALAEEGVALALEGAAAAA
# Molecular target: CD276, Q5ZPR3
# Sequence (Q5ZPR3 whole entry): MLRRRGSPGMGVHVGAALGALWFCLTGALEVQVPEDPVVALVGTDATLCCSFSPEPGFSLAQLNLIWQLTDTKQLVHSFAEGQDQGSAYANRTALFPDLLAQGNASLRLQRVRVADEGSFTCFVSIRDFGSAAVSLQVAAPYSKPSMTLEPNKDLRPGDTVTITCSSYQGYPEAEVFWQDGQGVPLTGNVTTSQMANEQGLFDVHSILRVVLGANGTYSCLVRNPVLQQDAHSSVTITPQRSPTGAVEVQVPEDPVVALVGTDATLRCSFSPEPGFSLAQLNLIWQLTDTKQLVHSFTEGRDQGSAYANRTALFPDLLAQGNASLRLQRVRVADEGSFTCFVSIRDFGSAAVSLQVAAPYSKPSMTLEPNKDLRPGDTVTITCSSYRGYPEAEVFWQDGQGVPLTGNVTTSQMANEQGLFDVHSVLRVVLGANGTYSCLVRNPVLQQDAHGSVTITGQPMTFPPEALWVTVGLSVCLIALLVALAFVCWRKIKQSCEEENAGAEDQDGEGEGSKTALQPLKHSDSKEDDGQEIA
row,Binder,binding in a display sort
1,B1,not found (inactive)
2,B2,not found (inactive)
3,B3,not found (inactive)
4,B4,not found (inactive)
5,B5,not found (inactive)
6,B6,not found (inactive)
7,B7,not found (inactive)
8,B8,not found (inactive)
9,B9,not found (inactive)
10,B10,not found (inactive)
11,B11,not found (inactive)
12,B12,not found (inactive)
13,B13,not found (inactive)
14,B14,not found (inactive)
15,B15,not found (inactive)
16,B16,not found (inactive)
17,B17,not found (inactive)
18,B18,not found (inactive)
19,B19,not found (inactive)

row,Binder,binding in a display sort
1,B20,not found (inactive)
2,B21,not found (inactive)
3,B22,not found (inactive)
4,B23,not found (inactive)
5,B24,not found (inactive)
6,B25,not found (inactive)
7,B26,not found (inactive)
8,B27,not found (inactive)
9,B28,not found (inactive)
10,B29,not found (inactive)
11,B30,binds (active)
12,B31,not found (inactive)
13,B32,not found (inactive)
14,B33,not found (inactive)
15,B34,not found (inactive)
16,B35,not found (inactive)
17,B36,not found (inactive)
18,B37,not found (inactive)
19,B38,not found (inactive)
